The record followed here is PubChem BioAssay (EPA / NIEHS).

The structures appear in SMILES notation. Several values for one entry are separate records, joined by “and”; a condition that tells them apart may be missing. Equal entries are not always repeated. The source holds several records for some structures; these can differ, active in one and inactive in another. Activity calls are given as the source filed them. The calls were made as follows: active = hit-call score of the fitted dose curve at least 0.9, where 1 is the maximum; inactive = score below 0.9.

Read-out in this experiment: Cytochrome P450 (CYP1A1), CYP1A1 (gene 1543)
Put plainly: LTEA_HepaRG_CYP1A1: Life Technologies and Expression Analysis (LTEA) Assay for Cytochrome P450 (CYP1A1) using HepaRG (AID 2283454). The following applies: mRNA level, 48 h; actives raise or lower the signal. The method, then: LTEA_HepaRG is a cell based, multiplexed-readout assay that uses HepaRG, a human liver cell line, with measurements taken at 48 hours after chemical dosing on a 96-well plate.LTEA_HepaRG_CYP1A1 is one of 102 assay component(s) measured in the LTEA HepaRG cell culture assay. It is a marker of NR mediated metabolism.Data from the assay component LTEA_HepaRG_CYP1A1 was analyzed into 1 endpoint. This assay endpoint, LTEA_HepaRG_CYP1A1, was analyzed with bidirectional fitting relative to DMSO as the negative control and baseline of activity. Using a type of inducible reporter, measures of mRNA induction for gain or loss-of-signal activity can be used to understand regulation of transcription factor activity. To generalize the intended target to other relatable targets, this assay endpoint is annotated to the cyp intended target family, where the subfamily is xenobiotic metabolism.
A total of 1060 chemcials from the ToxCast library were tested in eight-point concentration-response experiments. Cell culture and cytotoxicity assays were conducted at Thermo Fisher Scientific's Custom Services facility (Madison, WI). A single lot of human HepaRG cells (Thermo Fisher Scientific, Frederick, MD) was used for the cell culture experiments. 96-well format collagen type I coated plates of human HepaRG cells were prepared using established methods. Briefly, cryopreserved HepaRG cells were thawed, plated at a density of approximately 100,000 cells/well in HepaRG Thaw, Plate, and General Purpose media (HPRG770, Thermo Fisher Scientific), and incubated for 48 hours. 0.5% DMSO was selected as vehicle control to balance the requisite need of DMSO in HepaRG cultures to maintain differentiation (for example, baseline metabolism, proportions of hepatocytes vs. cholangiocytes), while enabling further hepatic receptor pathway activation (for example, PXR and CAR) in response to chemical exposure. 48 hours after plating, the culture medium was replaced with HepaRG Serum-Free Incudtion Media. Cells were exposed to each test chemical in duplicate and maintained in CO2 incubators for another 48 hours. Chemical plates were thawed to room temperature and 200x concentrations of treatment groups were prepared. 8-point conentration-reponse curves were made with the highest exposure at 100 uM, followed by half-log dilutions, all in 0.5% DMSO. Each test plate contained variouse controls, induction positive controls (1mM phenobarbital), cytotoxicity positive controls ([…] aflatoxin B1), vehicle controls (0.5% DMSO), and total lysis controls (0.5% DMSO). Cell morphology images were taken using an Essen IncuCyte FLR automated microscope, with six 96-well plates imaged in about 24 minutes. Images were captured and exported and JPEG files. Spent culture media was transfered to black-well plates for the LDH assay, and remaining media was sorted at -80 C for later use. Cells were treated with RLT buffer and frozen until shipped for gene expression analysis. Total RNA was isolated from the cell suspension in 75 uL of Buffer RLT (Qiagen, Germantown, MD 20874) by Quintiles/Expression Analysis (Durham, NC) using a custom isolation procedure. Total RNA from each plate well was transferred to a preamplification plate. Fluidigm's 96.96 Dynamic ArrayTM (Fluidigm, Amsterdam, the Netherlands) technology was used for gene expression analyses by quantitative reverse transcription polymerase chain reaction (qRT-PCR, performed by Quintiles/Expression Analysis, Durham, NC)89. Standard TaqManTM Assays (Applied Biosystems/ThermoFisher Scientific, Foster City, CA) were used to assess the expression of 93 genes selected based on their selectivity and sensitivity to important hepatic receptors known to be modulated by environmental chemicals; importance in human hepatocyte functionality; and hepatotoxicity. […]
On to `COc1cc(-c2ccc(N)c(OC)c2)ccc1N`, for which the AC50 is 20.6 µM (active) and 24.2 µM (active).

Consider `CCN1CCC2(CC1)COc1cc3c(cc12)N(C(=O)c1ccc(-c2ccc(-c4nnc(C)o4)cc2C)cc1)CC3`, for which the concentration at half-maximal activity (AC50) was 9.34 µM (active). As to `O=C(O)C(F)(F)C(F)(F)C(F)(F)C(F)(F)C(F)(F)C(F)(F)F`, the result was inactive. With `O=[N+]([O-])c1ccc(O)c([N+](=O)[O-])c1`, the AC50 is 71.5 µM (active). For `Oc1cccc2cccnc12`, the molecule was called inactive. Turning to `CC(C)(c1ccccc1)c1ccc(O)c(C(C)(C)c2ccccc2)c1`, the AC50 was 35.8 µM (active). Turning to `O=c1[nH]c(=O)[nH]c(=O)[nH]1`, the call was inactive.

Consider `C[C@]12CCC(=O)C[C@@H]1CC[C@@H]1[C@@H]2CC[C@]2(C)[C@@H](O)CC[C@@H]12`, for which the AC50 is 35.7 µM (active). In the case of `CC(C)(C)CC(C)(C)c1ccc(O)cc1`, the AC50 is 81.5 µM (active). For the molecule `O=C(Nc1ccc2[nH]ccc2c1)c1cc2cc(F)ccc2n1Cc1cccc(F)c1`, the AC50 is 91.7 µM (active). For `CCOP(=S)(OCC)Oc1nc(Cl)c(Cl)cc1Cl`, the AC50 was 34.4 µM (active).

Turning to `O=C(O)C(Cl)(Cl)Cl`, the result was inactive and the AC50 is 50 µM (active).

As for `CCC(=O)C(CC(C)N(C)C)(c1ccccc1)c1ccccc1` (stereo unspecified), the AC50 is 55.3 µM (active).

As to `O=C(O)C(F)(F)C(F)(F)C(F)(F)C(F)(F)C(F)(F)C(F)(F)C(F)(F)C(F)(F)C(F)(F)C(F)(F)F`, the molecule was classed as inactive. Still for that read-out and setting: the value for `CN(C)N=O` was “inactive”.

`CCOP(=S)(OCC)SCSP(=S)(OCC)OCC`: the AC50 was 33.1 µM (active).

Regarding `Cn1sc(Cl)cc1=O`, the call was inactive. Take `CCCCCCCCc1ccc(O)cc1`: the molecule was called inactive. As for `CC(C)(OO)c1ccccc1`, the AC50 was 65.7 µM (active).

With `O=C1C2(Cl)C3(Cl)C4(Cl)C(Cl)(Cl)C5(Cl)C3(Cl)C1(Cl)C5(Cl)C24Cl` (stereo unspecified), the call was inactive. Turning to `C=CC(=O)OCCCCCC(C)C`, the AC50 is 50 µM (active). Turning to `ClCC(Cl)CCl`, the molecule was called inactive. Turning to `NC(=O)O`, the outcome was inactive. As for `CC12CC1(C)C(=O)N(c1cc(Cl)cc(Cl)c1)C2=O` (stereo unspecified), the molecule was called inactive. Take `ClC1(Cl)C2(Cl)C3(Cl)C4(Cl)C(Cl)(Cl)C5(Cl)C3(Cl)C1(Cl)C5(Cl)C24Cl` (stereo unspecified): the AC50 is 23.3 µM (active).

Take `CC(C)(C)c1cc(O)ccc1O`: the result was inactive. As for `CCC(C)(C)c1ccc(O)c(C(C)(C)CC)c1`, the AC50 was 74 µM (active). Regarding `CC(=O)[O][Hg][c]1ccccc1`, the molecule was classed as inactive. Consider `C=C(C)C(=O)[O][Sn]([CH2]CCC)([CH2]CCC)[CH2]CCC`, for which the AC50 was 2.87 µM (active). Turning to `Cc1ccccc1N`, the molecule was called inactive.

The AC50 is the concentration at which the activity in the assay is half-maximal.
